Results published in PubChem BioAssay (NCATS).
Records with an inconclusive call do not appear. Entries that show only a call come without a potency. Activity calls are given as the source filed them. Calls follow the shape of the dose curve; as a rule, active = well fitted inhibition curve with a large enough effect; inconclusive = small, poorly fitted or top-dose-only effect; inactive = flat fitted curve, though single readings scatter.

Assay: P-glycoprotein substrates identified in KB-8-5-11 adenocarcinoma cell line, qHTS therapeutic library screen (AID 1346987); also: nearly all actives have a fitted effect of over 65% in size
Details: KB-8-5-11 (P-gp overexpressing) viability, CellTiter-Glo, 72 h; series mostly up to 44.5 µM
In short: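 KB-8-5-11, a colchicine-selected P-gp-overexpressing KB-3-1 subline, was grown without colchicine for the assay. Cells were seeded at 500 cells/well, dosed in concentration-response and incubated 72 h at 37 degree C, 5% CO2. Viability was read by CellTiter-Glo luminescence.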
Potency is read from the fitted curve at half-maximal effect.

Row | SMILES | Potency
1 | Cc1cc(N2CCN(C(=O)Oc3ccc(-c4ccccc4)cn3)CC2)c2ccccc2n1 | 14.6 µM (active)
2 | C#CCCCn1cc(-c2cccc3c2N[C@H](C)CC(=O)N3)cn1 | 1.46 µM (active)
3 | COC(=O)c1ccc(N2CCN(C)CC2)c(NC(=O)c2cccc(OC)c2)c1 | inactive
4 | CC(C)(C)c1ccc2c(c1)CC[C@H]2NC(=O)Nc1cccc2[nH]ncc12 | inactive
5 | CCCNCCc1ccc(NS(=O)(=O)c2ccc(OC(F)(F)F)cc2)cc1 | inactive
6 | C/C=C1\NC(=O)[C@H]2CSSCC/C=C/[C@H](CC(=O)N[C@H](C(C)C)C(=O)N2)OC(=O)C(C(C)C)NC1=O (stereo partly specified) | 20.6 µM (active)
7 | COC1CC/C=C(\C)C(=O)Nc2cc(O)cc(c2)CC(C)CC(OC)C(O)C(C)/C=C(\C)C1OC(N)=O (stereo unspecified) | inactive
8 | C[C@H]1C[C@@H]2[C@H]([C@@H](O)C[C@@]3(C)[C@H]2CC[C@]3(O)C(=O)COC(=O)CCC(=O)O)[C@@]2(C)C=CC(=O)C=C12 | inactive
9 | CCCCCCCCCCCCCCCC(=O)OC[C@@H](COP(=O)([O-])OCC[N+](C)(C)C)OC(=O)CCCCCCCCCCCCCCC | inactive
10 | C=C1/C(=C/C=C2\CCC[C@]3(C)[C@@H]([C@H](C)/C=C/[C@H](O)C4CC4)CC[C@@H]23)C[C@@H](O)C[C@@H]1O | inactive
11 | CN(C)c1ccnc2sc3c(=O)n(N4CCCCCC4)cnc3c12 | inactive
